Laboratory results from PubChem BioAssay (NCATS).
Several values for one entry are separate records, joined by “and”; a condition that tells them apart may be missing. Identical values can stand only once. Inconclusive results are not listed. A call without a number means that no potency is given here. A number with no mark means an inactive call. Activity calls are given as the source filed them. Calls come from the whole dose curve; as a rule, active = well fitted curve in the direction sought with a large enough effect; inconclusive = small, poorly fitted or top-dose-only effect, or another doubt; inactive = no such curve, though single readings can be large; an effect the other way counts as inactive or inconclusive.

What was measured:
HaCat = test: Cytotoxic Profiling of Annotated Libraries Using Quantitative High-Throughput Screening (AID 1296008); settings: Five cell lines viability, CellTiter-Glo ATP luminescence, 48-72 h; max response: stronger effect = lower value; note: nearly all actives have a fitted effect of over 60% in size
Outline: (§1)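 Cytotoxicity was measured as CellTiter-Glo ATP luminescence, read after 10 min at room temperature. Compound treatment of the cells lasted 48 or 72 hr at 37 degrees Celsius in a qHTS format.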

KB-3-1 = test: as above; settings: Five cell lines viability, CellTiter-Glo ATP luminescence, 48-72 h; max response: stronger effect = lower value
Outline: as §1

MCC-13 = test: qHTS assay to identify novel small-molecules to repurpose for Merkel cell carcinoma treatment (AID 1296009); settings: MCC and control cell lines, CellTiter-Glo viability, 72 h; series mostly up to 46 µM; note: nearly all actives have a fitted effect of over 60% in size
Outline: (§2)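 Cell viability, measured as CellTiter-Glo luminescence, was normalized between DMSO and no-cell wells. The cells had been exposed to 8- or 11-point compound dilutions for 72 hr at 37 degree celsius.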

MCC-26 = test: as above; settings: MCC and control cell lines, CellTiter-Glo viability, 72 h; series mostly up to 46 µM
Outline: as §2

MKL-1 = test: as above; settings: MCC and control cell lines, CellTiter-Glo viability, 72 h; series mostly up to 46 µM
Outline: as §2

MKL-2 = test: as above; settings: MCC and control cell lines, CellTiter-Glo viability, 72 h; series mostly up to 46 µM
Outline: as §2

UISO = test: as above; settings: MCC and control cell lines, CellTiter-Glo viability, 72 h; series mostly up to 46 µM
Outline: as §2

WaGa = test: as above; settings: MCC and control cell lines, CellTiter-Glo viability, 72 h; series mostly up to 46 µM
Outline: as §2

NIH3T3 = test: Cytotoxic Profiling of Annotated Libraries Using Quantitative High-Throughput Screening (AID 1296008); settings: Five cell lines viability, CellTiter-Glo ATP luminescence, 48-72 h; max response: stronger effect = lower value; note: nearly all actives have a fitted effect of over 60% in size
Outline: as §1

C33A = test: Primary qHTS to identify gynecologic anti-cancer compounds using libraries of approved drugs and bioactive compounds (AID 1345084); settings: Gynecologic cancer cell panel viability, ATPlite luminescence, 48 h; series mostly up to 57.5 µM; note: nearly all actives have a fitted effect of over 55% in size
Outline: (§3)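 Five-point cytotoxicity, 48 h drug exposure at 37 C, 5% CO2, on cells seeded 16 h beforehand. ATP content read by ATPlite luminescence.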

CAOV3 = test: as above; settings: Gynecologic cancer cell panel viability, ATPlite luminescence, 48 h; series mostly up to 57.5 µM
Outline: as §3

CASKI = test: as above; settings: Gynecologic cancer cell panel viability, ATPlite luminescence, 48 h; series mostly up to 57.5 µM
Outline: as §3

HeLa = test: as above; settings: Gynecologic cancer cell panel viability, ATPlite luminescence, 48 h; series mostly up to 57.5 µM
Outline: as §3

JEG-3 = test: as above; settings: Gynecologic cancer cell panel viability, ATPlite luminescence, 48 h; series mostly up to 57.5 µM
Outline: as §3

Es-2 = test: as above; settings: Gynecologic cancer cell panel viability, ATPlite luminescence, 48 h; series mostly up to 57.5 µM
Outline: as §3

Hek293T = test: as above; settings: Gynecologic cancer cell panel viability, ATPlite luminescence, 48 h, control line for the selectivity index; series mostly up to 57.5 µM
Outline: as §3
Potency is the fitted concentration of half-maximal effect.

CC=CC[C@@H](C)C(=O)[C@H]1C(=O)N[C@@H](C(C)C)C(=O)N(C)CC(=O)N(C)[C@@H](CC(C)C)C(=O)N[C@@H](C(C)C)C(=O)N(C)[C@@H](CC(C)C)C(=O)N[C@@H](C)C(=O)N[C@H](C)C(=O)N(C)[C@@H](CC(C)C)C(=O)N(C)[C@@H](CC(C)C)C(=O)N(C)[C@@H](C(C)C)C(=O)N1C
max response (HaCat): -21.7%
max response (KB-3-1): -1.28%
Potency (MCC-13): inactive
Potency (MCC-26): inactive
Potency (MKL-1): inactive
Potency (MKL-2): inactive
Potency (UISO): inactive
Potency (WaGa): inactive

c1ccc2c(-c3cnn4cc(-c5ccc(N6CCNCC6)cc5)cnc34)ccnc2c1
Potency (KB-3-1): 3.32 µM (active)
max response (NIH3T3): -102%
Potency (MCC-13): 10.5 µM (active)
Potency (MCC-26): 8.33 µM (active)
Potency (MKL-1): 2.96 µM (active)

CC(C)C[C@H](CC(=O)O)C(=O)N[C@@H](Cc1c[nH]c2ccccc12)C(=O)N[C@@H](C)c1ccccc1
max response (HaCat): 3.15%
max response (KB-3-1): 5.47%
Potency (MCC-13): inactive
Potency (MCC-26): inactive
Potency (MKL-1): 4.69 µM (active)
Potency (UISO): inactive
Potency (WaGa): 3.32 µM (active)

CN(C)Cc1ccc(-c2nc3cccc4c3n2CCNC4=O)cc1
max response (HaCat): -6.01% and -9.35%
max response (NIH3T3): -8.05% and -9.14%
Potency (MCC-13): inactive
Potency (MCC-26): inactive
Potency (MKL-1): inactive
Potency (UISO): inactive
Potency (WaGa): inactive
Potency (C33A): inactive
Potency (CAOV3): inactive
Potency (CASKI): inactive
Potency (HeLa): inactive
Potency (JEG-3): inactive

CC(C)C(=O)Nc1ncc(-c2cc(C(F)F)nn2-c2c(Cl)cccc2Cl)s1
max response (HaCat): -19.8%
Potency (MKL-1): inactive
Potency (WaGa): inactive
Potency (C33A): inactive
Potency (CASKI): inactive
Potency (Es-2): inactive
Potency (Hek293T): inactive
Potency (JEG-3): inactive

O=C1NC(=O)C(=Cc2cccc(C(F)(F)F)c2)S1
max response (HaCat): -6.56%
max response (NIH3T3): -7.62%
Potency (MCC-13): inactive
Potency (MCC-26): inactive
Potency (MKL-1): inactive
Potency (MKL-2): inactive
Potency (WaGa): inactive

Cc1ccc(F)c(NC(=O)Nc2ccc(-c3cccc4[nH]nc(N)c34)cc2)c1
max response (HaCat): 2.26%
max response (NIH3T3): -7.65%
Potency (MCC-13): inactive
Potency (MKL-2): inactive
Potency (WaGa): inactive

NC(=O)c1cccc2[nH]c(-c3ccc([C@H]4CCCN4)cc3F)nc12
max response (KB-3-1): -3.95%
max response (NIH3T3): 0.71%
Potency (MCC-13): inactive
Potency (MCC-26): inactive
Potency (MKL-1): 20.9 µM (active)
Potency (MKL-2): 2.35 µM (active)
Potency (WaGa): 20.9 µM (active)
Potency (C33A): 17.8 µM (active)
Potency (CAOV3): 28.2 µM (active)
Potency (CASKI): 12.6 µM (active)
Potency (Es-2): 31.6 µM (active)
Potency (Hek293T): 17.8 µM (active)
Potency (JEG-3): 14.1 µM (active)

CC/C(=C(\c1ccccc1)c1ccc(OCCN(C)C)cc1)c1ccccc1
max response (HaCat): -10.4%
max response (KB-3-1): -11%
Potency (MKL-2): 26.6 µM (active)
Potency (UISO): 21.1 µM (active)
Potency (C33A): inactive
Potency (CASKI): inactive
Potency (Es-2): inactive
Potency (HeLa): inactive
Potency (Hek293T): inactive
Potency (JEG-3): inactive

CCCCC1C(=O)N(c2ccccc2)N(c2ccccc2)C1=O
max response (HaCat): -4.56%
max response (KB-3-1): 0.189% and 30.8%
Potency (MCC-13): inactive
Potency (MCC-26): inactive
Potency (MKL-1): inactive
Potency (MKL-2): inactive
Potency (UISO): inactive
Potency (WaGa): inactive
Potency (C33A): inactive
Potency (CAOV3): inactive
Potency (CASKI): inactive
Potency (Es-2): inactive
Potency (HeLa): inactive
Potency (Hek293T): inactive
Potency (JEG-3): inactive

CCCCCNC(=O)N1CCC(CN(Cc2ccc(Cl)cc2)Cc2ccc([N+](=O)[O-])s2)C1 (stereo not drawn)
max response (HaCat): 2.36%
Potency (MCC-13): inactive
Potency (MCC-26): inactive
Potency (MKL-1): inactive
Potency (UISO): inactive
Potency (WaGa): inactive

Cc1ccc(C(C)(O)c2nc3ccccc3s2)c(C)c1 (stereo not drawn)
max response (KB-3-1): 4.83%
Potency (MCC-13): inactive
Potency (MCC-26): inactive
Potency (MKL-1): 16.6 µM (active)
Potency (WaGa): 7.43 µM (active)

CCC(=O)NC[C@H](Cc1ccc(OCCc2nc(-c3ccccc3)oc2C)cc1)NC(C)=CC(=O)c1ccc(C(F)(F)F)cc1
outcome (KB-3-1): inactive
Potency (MCC-13): inactive
Potency (MCC-26): inactive
Potency (MKL-1): 7.43 µM (active)
Potency (WaGa): 4.69 µM (active)

CCn1c(C(=O)N(C2CC2)C2CC2)cc2c3c(ncn3C)c(Nc3cc(C)n(C)n3)nc21
max response (HaCat): 2.37% and -28.6%
max response (KB-3-1): 3.91% and 9.29%
Potency (MCC-13): inactive
Potency (MCC-26): inactive
Potency (MKL-1): inactive
Potency (MKL-2): inactive
Potency (UISO): inactive
Potency (WaGa): inactive
Potency (C33A): inactive
Potency (CASKI): inactive
Potency (Es-2): inactive
Potency (HeLa): inactive
Potency (Hek293T): inactive
Potency (JEG-3): inactive

Cc1cc(OCCCc2c(C(=O)O)n(Cc3cccnc3)c3c(-c4c(COc5ccc(N6CCN([S+](C)(=O)[O-])CC6)cc5)nn(C)c4C)cccc23)cc(C)c1Cl
max response (HaCat): -19.1%
max response (NIH3T3): -3.92%
Potency (MCC-13): inactive
Potency (MCC-26): inactive
Potency (MKL-1): inactive
Potency (MKL-2): inactive
Potency (UISO): inactive
Potency (WaGa): inactive
